Data published in PubChem BioAssay (NCATS).
Results filed as inconclusive are left out. Where a call stands in place of a potency, no number is given. Calls of active or inactive are those of the source. The call rests on the fitted dose curve; in most records, active means well fitted inhibition curve with a large enough effect; inconclusive means small, poorly fitted or top-dose-only effect; inactive means flat fitted curve, though single readings scatter. Numbered stars: 1 amine (or outer) side, 2 acyl side, 3 side chain; on linkers, the order of the positions; unused ones are H or OH. Bridge positions count the residues as written; N and C are the ends. Square brackets hold non-standard residues; d marks the D form. Peptide text beside a SMILES is read from it. I, II: the chains in the order shown. Actinocin(9to1) = Cc1c2oc3c(C)ccc(C(=O)[*:1])c3nc-2c(C(=O)[*:2])c(N)c1=O; NMeV = CN[C@H](C(=O)O)C(C)C; Sar = CNCC(=O)O

Assays:
Assay in all cases: qHTS profiling for inhibitors of Plasmodium falciparum proliferation (AID 504749); further: nearly all actives have a fitted effect of over 60% in size
Settings in all cases: P. falciparum in erythrocytes, SYBR Green DNA, 72 h; series mostly up to 28.7 µM
[1] = tested on: ATS189
In short: (§1)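 Parasite proliferation within erythrocytes, 72 h exposure. Endpoint: SYBR Green I fluorescence after overnight lysis at room temperature. Controls: 0.29 uM artemisinin, DMSO.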

[2] = tested on: ATS95
In short: as §1

[3] = tested on: C2A
In short: as §1

[4] = tested on: CP185
In short: as §1

[5] = tested on: CP191
In short: as §1

[6] = tested on: CP192
In short: as §1

[7] = tested on: CP194
In short: as §1

[8] = tested on: CP201
In short: as §1

[9] = tested on: CP203
In short: as §1

[10] = tested on: CP211
In short: as §1

[11] = tested on: CP215
In short: as §1

[12] = tested on: CP217
In short: as §1

[13] = tested on: CP237
In short: as §1

[14] = tested on: CP238
In short: as §1

[15] = tested on: CP247
In short: as §1

[16] = tested on: CP250
In short: as §1

[17] = tested on: CP252
In short: as §1

[18] = tested on: CP260
In short: as §1

[19] = tested on: CP262
In short: as §1

[20] = tested on: CP256
In short: as §1
Potency means the concentration at half of the fitted maximal effect.

| Compound | Potency [1] | Potency [2] | Potency [3] | Potency [4] | Potency [5] | Potency [6] | Potency [7] | Potency [8] | Potency [9] | Potency [10] | Potency [11] | Potency [12] | Potency [13] | Potency [14] | Potency [15] | Potency [16] | Potency [17] | Potency [18] | Potency [19] | Potency [20] |
| --- | --- | --- | --- | --- | --- | --- | --- | --- | --- | --- | --- | --- | --- | --- | --- | --- | --- | --- | --- | --- |
| CN(C)/N=N/c1nc[nH]c1C(N)=O | inactive | inactive | inactive | inactive | inactive | inactive | inactive | inactive | inactive | inactive | inactive | inactive | inactive | inactive | inactive | inactive | inactive | inactive | inactive |  |
| CCCCOc1ccc(C(=O)CCN2CCCCC2)cc1 | inactive | inactive | inactive | inactive | inactive | inactive | inactive | inactive | inactive | inactive | inactive | inactive | inactive | inactive | inactive | inactive | inactive | inactive | inactive | inactive |
| NC(CO)(CO)CO | inactive | inactive | inactive | inactive | inactive | inactive | inactive | inactive |  | inactive | inactive | inactive | inactive | inactive | inactive | inactive | inactive | inactive | inactive | inactive |
| COc1cc(NS(C)(=O)=O)ccc1Nc1c2ccccc2nc2ccccc12 | 3980 nM (active) | 3550 nM (active) | 1780 nM (active) | 4470 nM (active) | 794 nM (active) | 5360 nM (active) | 4780 nM (active) | 5360 nM (active) | 4260 nM (active) | 4780 nM (active) | 3380 nM (active) | 3160 nM (active) | 1580 nM (active) | 4470 nM (active) | 1260 nM (active) | 1580 nM (active) | 891 nM (active) | 1000 nM (active) | 3790 nM (active) | 1000 nM (active) |
| NCCCC[C@H](N[C@@H](CCc1ccccc1)C(=O)O)C(=O)N1CCC[C@H]1C(=O)O | inactive | inactive | inactive | inactive | inactive | inactive | inactive | inactive | inactive | inactive | inactive | inactive | inactive | inactive | inactive | inactive | inactive | inactive | inactive | inactive |
| CC(C)(C(=O)c1cccnc1)c1cccnc1 | inactive | inactive | inactive | inactive | inactive | inactive | inactive | inactive | inactive | inactive | inactive | inactive | inactive | inactive | inactive | inactive | inactive | inactive | inactive | inactive |
| CC(=O)Oc1ccc(C(=C2CCCCC2)c2ccc(OC(C)=O)cc2)cc1 | inactive | inactive | inactive | inactive | inactive | inactive | inactive | inactive | inactive | inactive | inactive | inactive | inactive | inactive | inactive | inactive | inactive |  | inactive | inactive |
| OCc1ccccc1O | inactive | inactive | inactive | inactive | inactive | inactive | inactive | inactive | inactive | inactive | inactive | inactive | inactive | inactive | inactive | inactive | inactive | inactive | inactive | inactive |
| COc1cc(C(=S)N2CCOCC2)cc(OC)c1OC | inactive | inactive | inactive | inactive | inactive | inactive | inactive | inactive | inactive | inactive | inactive | inactive | inactive | inactive | inactive | inactive | inactive | inactive | inactive | inactive |
| CN1C2CCC1CC(OC(=O)c1c[nH]c3ccccc13)C2 (configuration not stated) | inactive | inactive | inactive | inactive | inactive | inactive | inactive | inactive | inactive | inactive | inactive | inactive | inactive | inactive | inactive | inactive | inactive | inactive | inactive | inactive |
| Cc1ccnc(NS(=O)(=O)c2ccc(N)cc2)n1 | inactive | inactive | inactive | inactive | inactive | inactive | inactive | inactive | inactive | inactive |  | inactive | inactive | inactive | inactive | inactive | inactive | inactive | inactive | inactive |
| CC1(C)CCC(NC(=O)[C@@H](N)CCC(=O)O)CC1 | inactive | inactive | inactive | inactive | inactive | inactive | inactive | inactive | inactive | inactive | inactive | inactive | inactive | inactive | inactive | inactive | inactive | inactive | inactive | inactive |
| CCN1CCCC1=O | inactive | inactive | inactive | inactive | inactive | inactive | inactive | inactive | inactive | inactive | inactive | inactive | inactive | inactive | inactive | inactive | inactive | inactive | inactive | inactive |
| COc1c2occc2c(OC)c2c(=O)cc(C)oc12 | inactive | inactive | inactive | inactive | inactive | inactive | inactive | inactive |  | inactive | inactive | inactive | inactive | inactive | inactive | inactive | inactive | inactive | inactive | inactive |
| Cc1cccn2c(=O)c(-c3nnn[nH]3)cnc12 | inactive | inactive | inactive | inactive | inactive | inactive | inactive | inactive | inactive | inactive | inactive | inactive | inactive | inactive | inactive | inactive | inactive | inactive | inactive | inactive |
| Cc1c2oc3c(C)ccc(C(=O)N[C@@H]4C(=O)N[C@H](C(C)C)C(=O)N5CCC[C@H]5C(=O)N(C)CC(=O)N(C)[C@@H](C(C)C)C(=O)O[C@@H]4C)c3nc-2c(C(=O)N[C@@H]2C(=O)N[C@H](C(C)C)C(=O)N3CCC[C@H]3C(=O)N(C)CC(=O)N(C)[C@@H](C(C)C)C(=O)O[C@@H]2C)c(N)c1=O (I: T[dV]P[Sar][NMeV] / II: T[dV]P[Sar][NMeV]; ester I:1-I:C, II:1-II:C; linker I:N-II:N via Actinocin(9to1)) | 3.2 nM (active) | 4 nM (active) | 5.6 nM (active) | 4.5 nM (active) | 4.5 nM (active) | 6 nM (active) | 5.4 nM (active) | 7.6 nM (active) | 6 nM (active) | 6 nM (active) | 5.4 nM (active) | 7.1 nM (active) | 0.0708 nM (active) | 1.8 nM (active) | 7.1 nM (active) | 3.5 nM (active) | 5.6 nM (active) | 3.5 nM (active) | 3.4 nM (active) | 7.9 nM (active) |
| O=C(O)CCCCC(=O)O | inactive | inactive | inactive | inactive | inactive | inactive | inactive | inactive |  | inactive | inactive | inactive | inactive | inactive | inactive | inactive | inactive | inactive | inactive | inactive |
| N[C@@H](Cc1cnc[nH]1)C(=O)O | inactive | inactive | inactive | inactive | inactive | inactive | inactive | inactive | inactive | inactive | inactive | inactive | inactive | inactive | inactive | inactive | inactive | inactive | inactive | inactive |
| CC(=O)OCC(=O)NCCCOc1cccc(CN2CCCCC2)c1 | inactive | inactive | inactive | inactive | inactive | inactive | inactive | inactive |  |  | inactive | inactive | inactive | inactive | inactive | inactive | inactive | inactive | inactive | inactive |
| c1ccc(OCc2ccc(CCCN3CCOCC3)cc2)cc1 | inactive | inactive | inactive | inactive | inactive | inactive | inactive | inactive |  | inactive | inactive | inactive | inactive | inactive | inactive | inactive | inactive | inactive | inactive | inactive |
| CCCCC(CC)CN=C(N)NC(N)=NCCCCCCN=C(N)NC(N)=NCC(CC)CCCC (configuration not stated) | 3160 nM (active) | 1410 nM (active) | 2240 nM (active) | 1410 nM (active) | 1000 nM (active) | 3790 nM (active) | 1510 nM (active) | 1690 nM (active) |  | 1510 nM (active) | 1690 nM (active) | 3160 nM (active) | 1260 nM (active) | 1000 nM (active) | 1120 nM (active) | 891 nM (active) | 1260 nM (active) | 1120 nM (active) | 1070 nM (active) | 3550 nM (active) |
| O=C(O)CNC(=O)c1ccccc1 | inactive | inactive | inactive | inactive | inactive | inactive | inactive | inactive |  | inactive | inactive | inactive | inactive | inactive | inactive | inactive | inactive | inactive | inactive | inactive |
| CNCCC(Oc1ccccc1C)c1ccccc1 (configuration not stated) | inactive | inactive | inactive | inactive | inactive | inactive |  | inactive |  | inactive |  |  | inactive |  |  | inactive | inactive | inactive | inactive |  |
| COC(=O)[C@@H]1CC2=CC(=O)CC[C@]2(C)[C@@]23O[C@@H]2C[C@@]2(C)[C@@H](CC[C@@]24CCC(=O)O4)[C@H]13 | inactive | inactive | inactive | inactive | inactive | inactive | inactive | inactive |  | inactive | inactive | inactive | inactive | inactive | inactive | inactive | inactive | inactive | inactive | inactive |
| CC(Cc1cccc(C(F)(F)F)c1)NCCOC(=O)c1ccccc1 (configuration not stated) | inactive | inactive | inactive | inactive | inactive | inactive |  | inactive |  | inactive | inactive | inactive |  | inactive | inactive | inactive | inactive | inactive | inactive | inactive |
| Nc1ccc(C(=O)O)cc1 | inactive | inactive | inactive | inactive | inactive | inactive | inactive | inactive |  | inactive | inactive | inactive | inactive | inactive | inactive | inactive | inactive | inactive | inactive | inactive |
